Experimental data: PubChem BioAssay AID1159580 (chemical genetic matrix, 2015)
“And” between values parts separate entries of the source, which are not always exact repeats. Identical values can stand only once. Hit rate of the full screen: of about 5,500 compounds, about 2,000 (36%) were called active. Inconclusive results (about 18%) are left out. No stated cut-off is given here; in the data, active means normalized growth mostly below about 0.91 (no sharp cut-off); inconclusive means no clear call, values can overlap the other calls; inactive means mostly above about 0.92. Some of the results follow.

Test: chemical genetic growth profiling, strain panel (AID 1159580);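 further: tested at 20 µM; growth read once vehicle control cultures reached saturation at 30 °C; 1 = growth at the plate median or of vehicle wells; lower values mean less growth of the strain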
Conditions: S. cerevisiae deletion strains, growth OD

Measured: normalized growth

COc1ccc(-c2cc(=O)c3c(O)c(OC)c(O[C@H]4O[C@H](CO[C@@H]5O[C@@H](C)[C@H](O)[C@@H](O)[C@H]5O)[C@@H](O)[C@H](O)[C@H]4O)cc3o2)cc1
inactive: locus YAL021C, strain ccr4, hits give low values 1.02 | locus YAL026C, strain drs2, hits give low values 1 | locus YAL030W, strain snc1, hits give low values 1.01 | locus YBL061C, strain skt5, hits give low values 0.996 | locus YBR009C, strain hhf1, hits give low values 1 | locus YBR021W, strain FUR4, hits give low values 1.02 | locus YBR023C, strain chs3, hits give low values 0.996 | locus YBR171W, strain sec66, hits give low values 0.989 | locus YBR229C, strain ROT2, hits give low values 1.01 | locus YBR231C, strain swc5, hits give low values 0.977 | locus YBR279W, strain paf1, hits give low values 0.987 | locus YCL011C, strain gbp2, hits give low values 0.991 | locus YCL016C, strain dcc1, hits give low values 1.01 | locus YCL029C, strain bik1, hits give low values 1.04 | locus YCL061C, strain MRC1, hits give low values 1 | locus YCL069W, strain vba3, hits give low values 1 | locus YCR088W, strain abp1, hits give low values 1.01 | locus YDL005C, strain med2, hits give low values 1 | locus YDL035C, strain GPR1, hits give low values 1.02 | locus YDL040C, strain nat1, hits give low values 0.98 | locus YDL074C, strain BRE1, hits give low values 1.01 | locus YDL101C, strain DUN1, hits give low values 1.02 | locus YDL185W, strain tfp1, hits give low values 1.01 | locus YDL192W, strain arf1, hits give low values 1.01 | locus YDR001C, strain nth1, hits give low values 1 | locus YDR069C, strain doa4, hits give low values 0.967 | locus YDR101C, strain arx1, hits give low values 1.02 | locus YDR137W, strain rgp1, hits give low values 1.05 | locus YDR150W, strain NUM1, hits give low values 1.01 | locus YDR159W, strain sac3, hits give low values 0.995 | locus YDR162C, strain NBP2, hits give low values 1.03 | locus YDR195W, strain ref2 0.978 | locus YDR297W, strain sur2, hits give low values 0.988 | locus YDR318W, strain mcm21, hits give low values 1.02 | locus YDR334W, strain swr1, hits give low values 0.99 | locus YDR335W, strain msn5, hits give low values 1 | locus YDR388W, hits give low values 1.01 | locus YDR392W, strain spt3, hits give low values 0.981 | locus YDR502C, strain sam2, hits give low values 1.01 | locus YEL003W, strain gim4, hits give low values 0.982 | locus YEL037C, strain rad23, hits give low values 1 | locus YEL061C, strain CIN8 (second series), hits give low values 0.996 | locus YER015W, strain faa2, hits give low values 0.984 | locus YER016W, strain bim1, hits give low values 0.992 | locus YER110C, hits give low values 1.02 | locus YER111C, strain swi4, hits give low values 0.979 | locus YER155C, strain BEM2 (second series), hits give low values 0.972 | locus YER155C, strain BEM2, hits give low values 1.04 | locus YER167W, strain BCK2, hits give low values 1.02 | locus YFR010W, strain ubp6, hits give low values 0.994 | locus YGL078C, strain dbp3, hits give low values 1.01 | locus YGL086W, strain mad1, hits give low values 1.01 | locus YGL167C, strain pmr1, hits give low values 0.983 | locus YGL173C, strain kem1, hits give low values 0.996 | locus YGL227W, strain vid30, hits give low values 1 | locus YGL240W, strain doc1, hits give low values 0.998 | locus YGL248W, strain PDE1, hits give low values 1.01 | locus YGL253W, strain hxk2, hits give low values 1 | locus YGR078C, strain PAC10, hits give low values 0.999 | locus YGR135W, strain pre9, hits give low values 0.993 | locus YGR229C, strain SMI1, hits give low values 1.16 | locus YGR252W, strain gcn5, hits give low values 0.955 | locus YHR013C, strain ard1, hits give low values 1 | locus YHR027C, strain rpn1, hits give low values 0.99 | locus YHR030C, strain SLT2, hits give low values 1.02 and 0.993 | locus YHR079C, strain IRE1 (second series), hits give low values 1.01 | locus YHR079C, strain IRE1, hits give low values 1.01 | locus YHR094C, strain hxt1, hits give low values 1.01 | locus YHR129C, strain ARP1, hits give low values 1 | locus YHR142W, strain chs7, hits give low values 1.01 | locus YHR200W, strain rpn10, hits give low values 1.01 | locus YIL066C, strain RNR3, hits give low values 1.02 | locus YIL073C, strain SPO22, hits give low values 1.08 | locus YIL125W, strain kgd1, hits give low values 1.01 | locus YIR030C, strain dcg1, hits give low values 1.02 | locus YJL092W, strain hpr5, hits give low values 0.994 | locus YJL095W, strain BCK1 (second series), hits give low values 1 | locus YJL095W, strain BCK1, hits give low values 1.02 and 0.995 | locus YJL115W, strain asf1, hits give low values 0.999 | locus YJL129C, strain trk1, hits give low values 0.994 | locus YJL134W, strain LCB3, hits give low values 1.02 | locus YJL154C, strain vps35, hits give low values 1 | locus YJL164C, strain tpk1, hits give low values 1 | locus YJL166W, strain qcr8, hits give low values 1 | locus YJL168C, strain set2, hits give low values 1 | locus YJL187C, strain SWE1 (second series), hits give low values 1.01 | locus YJL187C, strain SWE1, hits give low values 1.02 | locus YJR066W, strain TOR1, hits give low values 0.906 | locus YKL009W, strain mrt4, hits give low values 1.05 | locus YKL068W, hits give low values 1.02 | locus YKL085W, strain MDH1 (second series), hits give low values 1.02 | locus YKL085W, strain MDH1, hits give low values 1.02 | locus YKL160W, strain elf1, hits give low values 0.997 | locus YKL190W, strain CNB1, hits give low values 1.01 | locus YKR001C, strain vps1, hits give low values 1.01 | locus YKR026C, strain gcn3, hits give low values 0.992 | locus YKR091W, strain srl3, hits give low values 0.998 | locus YLL001W, strain dnm1, hits give low values 1 | locus YLL026W, hits give low values 0.998 | locus YLL041C, strain sdh2, hits give low values 1 | locus YLR027C, strain aat2, hits give low values 0.988 | locus YLR039C, strain RIC1, hits give low values 1.1 | locus YLR058C, strain SHM2, hits give low values 1.02 | locus YLR102C, strain apc9, hits give low values 1.02 | locus YLR113W, strain HOG1, hits give low values 1.04 | locus YLR221C, strain rsa3, hits give low values 0.995 | locus YLR258W, strain gsy2, hits give low values 1.02 | locus YLR262C, strain YPT6 (second series), hits give low values 1.03 | locus YLR268W, strain sec22, hits give low values 1.03 | locus YLR320W, strain mms22, hits give low values 0.998 | locus YLR342W, strain FKS1 (second series), hits give low values 1.03 | locus YLR342W, strain FKS1, hits give low values 1 | locus YLR357W, strain rsc2, hits give low values 0.964 | locus YLR370C, strain arc18, hits give low values 0.995 | locus YLR371W, strain rom2, hits give low values 1.03 | locus YLR384C, strain iki3, hits give low values 0.978 | locus YLR418C, strain cdc73, hits give low values 1.03 | locus YML016C, strain PPZ1, hits give low values 0.991 | locus YML032C, strain rad52, hits give low values 1.03 | locus YML120C, strain ndi1, hits give low values 1.01 | locus YML124C, strain tub3, hits give low values 1.02 | locus YMR058W, strain fet3, hits give low values 0.928 | locus YMR078C, strain ctf18, hits give low values 1.02 | locus YMR125W, strain sto1, hits give low values 1 | locus YMR129W, hits give low values 0.996 | locus YMR205C, strain PFK2, hits give low values 1.05 | locus YMR223W, strain ubp8, hits give low values 1.01 | locus YMR231W, strain pep5, hits give low values 0.96 | locus YMR307W, strain GAS1, hits give low values 1.08 | locus YNL067W, strain RPL9B, hits give low values 1.01 | locus YNL071W, strain lat1, hits give low values 1.01 | locus YNL128W, strain TEP1, hits give low values 1.03 | locus YNL183C, strain NPR1, hits give low values 0.938 | locus YNL209W, strain ssb2, hits give low values 0.986 | locus YNL233W, strain BNI4, hits give low values 1.01 | locus YNL248C, strain rpa49, hits give low values 0.996 | locus YNL250W, strain rad50, hits give low values 1.04 | locus YNL271C, strain bni1, hits give low values 1.01 | locus YNL298W, strain CLA4, hits give low values 1.02 | locus YNL307C, strain MCK1, hits give low values 1.01 | locus YNL322C, strain KRE1 (second series), hits give low values 1 | locus YNR049C, strain mso1, hits give low values 1 | locus YNR052C, strain pop2, hits give low values 1.01 | locus YOL012C, strain htz1 0.859 | locus YOL147C, strain pex11, hits give low values 0.996 | locus YOR001W, strain rrp6, hits give low values 0.98 | locus YOR061W, strain CKA2, hits give low values 1.02 | locus YOR069W, strain VPS5, hits give low values 1.01 | locus YOR070C, strain gyp1, hits give low values 0.985 | locus YOR080W, strain dia2, hits give low values 0.992 | locus YOR083W, strain WHI5, hits give low values 0.998 | locus YOR106W, strain vam3, hits give low values 0.992 | locus YOR136W, strain idh2, hits give low values 1.02 | locus YOR144C, strain elg1, hits give low values 1.02 | locus YOR184W, strain ser1, hits give low values 1.04 | locus YOR231W, strain MKK1, hits give low values 1.03 | locus YOR265W, strain rbl2, hits give low values 1.02 | locus YOR270C, strain vph1, hits give low values 0.993 | locus YOR290C, strain snf2, hits give low values 0.992 | locus YOR316C, strain cot1, hits give low values 1.02 | locus YPL051W, strain arl3, hits give low values 0.995 | locus YPL078C, strain atp4, hits give low values 1.03 | locus YPL106C, strain sse1, hits give low values 0.974 | locus YPL240C, strain hsp82, hits give low values 0.995 | locus YPL241C, strain CIN2, hits give low values 1.01 | locus YPL256C, strain CLN2, hits give low values 0.994 | locus YPR119W, strain clb2, hits give low values 1.01 | locus YPR141C, strain kar3, hits give low values 1.02 | locus YPR163C, strain tif3, hits give low values 0.999 | locus YPR167C, strain met16, hits give low values 1.01 | strain wtn01, hits give low values 1.01
